Here are results for 50 compounds from PubChem BioAssay AID588342 (National Center for Advancing Translational Sciences (NCATS), 2011).

Each structure is given as a SMILES string. Screen size: about 360,000 compounds; about 25,000 (6.9%) were called active. Another 9% or so got no clear call; they are omitted. Only a selection was taken, and actives are over-represented in it overall. Values without a mark were called inactive. The call rests on the fitted dose curve; in most records, active means well fitted inhibition curve with a large enough effect; inconclusive means small, poorly fitted or top-dose-only effect; inactive means flat fitted curve, though single readings scatter.

The target in the assay is Luciferin 4-monooxygenase (Photinus pyralis) (UniProt P08659). Put plainly: qHTS profiling assay for firefly luciferase inhibitor/activator using purifed enzyme and Km concentrations of substrates (counterscreen for miR-21 project). Further: nearly all actives have a fitted effect of over 55% in size.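 On activity change, negative = inhibition: plate controls were vehicle for no effect and reference inhibitor for full effect.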 The conditions noted are these: purified FLuc, luminescence inhibition; series mostly up to 57.5 µM; activity change, negative = inhibition: at the top concentration. An excerpt: MLPCN Grant: 1 R21 NS059478-01 (miR-21 grant) Assay Provider: NCGC NCGC Assay Overview: Firefly (Photinus pyralis) luciferase is one of the most commonly used transcriptional reporters for a number of reasons. It is considered one of the more dynamically responsive reporters -that is, responsive to changes in reporter transcription - as it requires no post-translational modifications and is enzymatically active directly after protein synthesis (Wood, 1998). Additionally, the half-life of the luciferase protein is short relative to other reporter-gene products (Wood, 1995). Whereas reporters with long half-lives potentially allow for increased signal due to accumulation of reporter-gene product, once accumulated in the cell, dynamic changes in reporter-gene expression may be difficult to detect(Fan and Wood, 2007; Almond et al., 2004). It has been shown that wild-type P. pyralis luciferase has a half-life of approximately […] hours in mammalian cells (Thompson et al., 1991). Firefly luciferase reporter-gene assays are also generally considered one of the most sensitive assay types (Wood, 1995; Wood, 1998). Although light produced in a bioluminescence reaction is of lower intensity than that produced during fluorescence emission, this is offset by little to no background light inherent to luminescent assays. Thus the luciferase reporter can be expressed at much lower levels than fluorescent proteins while still providing robust signal. # However, it was initially observed, in 1991, by Thompson et al., that compounds that resemble the substrates of firefly luciferase (FLuc) can act as competitive inhibitors of the enzyme, and that these compounds, upon interaction with luciferase in the cell, can actually stabilize the protein and increase its half-life. Accumulated intracellular FLuc protein can be measured as an increase in luminescence signal, upon addition of detection reagents (which contain high concentrations of FLuc substrates) commonly used in high-throughput screening. In cell-based reporter gene assays that use FLuc as the reporter gene to quantitate the potential influence of a given compound against the target biology, this apparent increase in luminescence can mistakenly be interpreted as identification of a compound that is active against the target of interest. This is the case for the miR-21 FLuc reporter gene assay used to identify inhibitors of the miR-21 pathway (PubChem AID 2289) - compounds of interest will inhibit miR-21 biogenesis/expression or activity, and are identified by causing an increase in luminescence, due to increased FLuc translation. However, FLuc inhibitory compounds that stabilize the FLuc protein will give an identical read-out, making it difficult to distinguish compounds that are active against the target from those active against FLuc. Previous profiling work to determine the prevalence of compounds that affect FLuc enzymatic activity (PubChem AID 411) identified that ~3% of the MLSMR library (then at ~72K) inhibited FLuc. […] Since the MLSMR had grown to ~350K compounds, and since it was expected that a significant percentage of compounds found active in the miR-21 FLuc assay would be FLuc inhibitors, the library was screened for activity against FLuc using a biochemical assay of purified FLuc and KM concentrations of FLuc substrates (D-luciferin and ATP).
Sequence of Luciferin 4-monooxygenase (Photinus pyralis) (P08659 whole entry, looked up): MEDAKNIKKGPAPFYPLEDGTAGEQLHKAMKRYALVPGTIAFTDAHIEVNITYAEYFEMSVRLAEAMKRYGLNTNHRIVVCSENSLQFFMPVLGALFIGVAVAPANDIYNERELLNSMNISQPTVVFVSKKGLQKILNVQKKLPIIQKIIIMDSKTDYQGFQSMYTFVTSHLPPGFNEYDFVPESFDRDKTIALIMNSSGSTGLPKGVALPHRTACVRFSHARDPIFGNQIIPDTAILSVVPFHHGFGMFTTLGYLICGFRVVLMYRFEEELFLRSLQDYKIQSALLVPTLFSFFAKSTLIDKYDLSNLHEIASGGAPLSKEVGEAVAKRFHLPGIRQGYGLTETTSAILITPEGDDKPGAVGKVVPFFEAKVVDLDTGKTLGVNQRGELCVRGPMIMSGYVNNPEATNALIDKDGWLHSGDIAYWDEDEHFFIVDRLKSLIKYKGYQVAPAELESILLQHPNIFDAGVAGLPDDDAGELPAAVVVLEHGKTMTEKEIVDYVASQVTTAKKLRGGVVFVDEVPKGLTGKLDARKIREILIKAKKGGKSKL
NCGC Assay Protocol Summary: Reagents: 50mM Tris acetate, pH 7.5; 10mM Mg acetate; 10uM D-luciferin (Sigma #L9504); 10uM ATP; 0.01% Tween-20; 0.05% BSA; 10nM P. pyralis luciferase (Sigma #L9506) Control compounds used were two known firefly luciferase inhibitors (compounds (2) and (5) in Auld et al., 2010), and DMSO. […]
(In general: qHTS replaces the single test concentration by a dilution series.)
`O=C(O)CCn1cc(C=C2C(=O)NC(=S)NC2=O)c(-c2cccc(Br)c2)n1`: the Potency was 21.3 µM (active).
For `COc1ccc(C(=O)CC2C(=O)N(C)C(=O)N(C)C2=O)cc1`, the “activity change, negative = inhibition” value is -1.78%.
For the compound `Cc1cc(C=C2C(=O)NC(=O)NC2=O)c(C)n1-c1ccncc1`, the “activity change, negative = inhibition” value was -19.9%.
The same measure, in the same setting: next, `COC(=O)C1=C(c2ccc(C(C)=O)cc2)C[C@@H]2CC[C@H]1N2C(=O)NCCNC(C)=O`: 2.93%.
Turning to `C[C@]12CC[C@H](O)C[C@H]1CC[C@@H]1C2CC[C@]2(C)[C@@H](C3=CC(=O)OC3)[C@@H](O)C[C@]12O` (stereo not given in full), the “activity change, negative = inhibition” value is 2.82%.
As for `CC(C)Oc1ccc(NC(=O)c2cc3ccccc3o2)cc1`, the Potency is 1.51 µM (active).
Turning to `O=[N+]([O-])c1cnc2ccc3ccccc3c2c1`, the “activity change, negative = inhibition” value was -4.49%.
Same read-out and setting: for `CC1(C)Cc2c(C#N)c(N3CCNCC3)nc(-c3ccco3)c2CS1` the value was -1.07%; for `C[C@@]1([C@@H](NP(=O)(c2ccccc2)c2ccccc2)c2ccccc2)C[C@H]1CCO`, -16.7%.
On to `O=C(O)COc1ccccc1/C=C1\C(=O)NC(=O)N(CCC2=CCCCC2)C1=O`, for which the “activity change, negative = inhibition” value was 0.408%.
`COC(=O)C1=C(c2c(C)noc2C)C[C@@H]2CC[C@H]1N2C(=O)NCc1ccc2c(c1)OCO2`: the “activity change, negative = inhibition” value was 6.85%.
Turning to `CC/C(=N\NC(=O)c1ccccc1O)c1c(O)n(Cc2ccccc2)c(=O)[nH]c1=O`, the Potency was 9.53 µM (active).
Consider `CCCCCn1c(=O)c(C(=O)NCc2ccccn2)c(O)c2ccccc21`, for which the “activity change, negative = inhibition” value was 0.442%.
Regarding `O=C(OCC(=O)c1cccs1)C1=COCCO1`, the Potency is 23.9 µM (active).
Consider `COC(=O)C1=C(c2ccc(F)cc2OCc2ccccc2)C[C@@H]2CC[C@H]1N2C(=O)NCc1ccc(OC)c(OC)c1`, for which the “activity change, negative = inhibition” value was 0.248%.
With `Cc1nnc(NC(=O)c2cccn(Cc3cccc(F)c3)c2=O)s1`, the “activity change, negative = inhibition” value was 2.28%.
For the compound `C=CCN(CC=C)C(=O)Nc1ccc(OCC)cc1`, the “activity change, negative = inhibition” value is -16.5%.
On the same count and under the same terms, next, `CCN1C(=O)C(=Cc2c(C)n(CC(=O)NCC3CCCO3)c3ccccc23)C(=O)N(CC)C1=S` (stereo not given): -22%.
Regarding `NC(=O)Cn1cc(C(=O)c2ccccc2F)c2ccccc21`, the “activity change, negative = inhibition” value is -2.49%.
Take `COC(=O)C1=C(c2ccccc2OCc2ccccc2)C[C@@H]2CC[C@H]1N2C(=O)NCc1ccc(OC)cc1`: the “activity change, negative = inhibition” value was 2.51%.
`CN(C)C(=O)Oc1ccc2c(c1)O/C(=C\c1ccccc1)C2=O`: the Potency is 9.53 µM (active).
With `CCC1(C)CC(CCNCc2ccc(N(C)C)cc2)(c2ccc(F)cc2)CCO1` (stereo not given), the “activity change, negative = inhibition” value is -0.536%.
For `Cn1c(O)c(C=NCCN2CCNCC2)c(=O)n(C)c1=O`, the “activity change, negative = inhibition” value was 5.53%.
On the same count and under the same terms, for `COC(=O)C1=C(c2ccc(Cl)c(C(F)(F)F)c2)C[C@@H]2CC[C@H]1N2C(=O)NC(C)C` the value was 2.4%; for `COC(=O)C1=C(c2ccc(F)cc2F)C[C@@H]2CC[C@H]1N2C(=O)NC1CC1`, -0.733%.
Turning to `CN(C)C(=O)Oc1ccc(OCc2cccc[n+]2C)cc1`, the “activity change, negative = inhibition” value is 5.09%.
Take `Cc1cccc(Cn2cccc(C(=O)Nc3ccc4c(c3)OCCO4)c2=O)c1`: the Potency was 15.1 µM (active).
Take `CC(C)(C)c1ccc(OC(=O)N2CCCCC2)cc1`: the Potency was 10.7 µM (active).
For the compound `CN1CCN(c2cc(N3CCNCC3)ccc2[N+](=O)[O-])CC1`, the “activity change, negative = inhibition” value was 5.49%.
As for `O=C1NC(=O)N(CCc2ccc(F)cc2)C(=O)/C1=C/C=C/c1ccccc1`, the “activity change, negative = inhibition” value is -1.25%.
On the same count and under the same terms, next, `Cc1nn(-c2ccccc2)c(C)c1NC(=O)COC(=O)Cc1ccccc1`: 3.9%; `CC1=C(C(=O)Nc2ccccc2)S(=O)(=O)CCO1`: 2.71%.
Take `Cc1ccnc(-n2c(C)cc(/C=C3\C(=O)NC(=S)N(C)C3=O)c2C)c1`: the Potency is 7.57 µM (active).
With `Cc1nc2ccc(N3CCN(C)CC3)cc2nc1C`, the Potency was 19 µM (active).
In the case of `Cn1cc(C(=O)OCC(=O)N2CCCC2)c2ccccc21`, the “activity change, negative = inhibition” value was -4.49%.
On the same count and under the same terms, for `Cn1c(O)c(C=NCCCC(=O)O)c(=O)n(C)c1=O` the value was 2.19%; for `c1cc2c(cc1CCNC1CCCCCC1)OCO2`, 4.17%.
Still for that read-out and setting: for `COC(=O)C1=C(c2cccc(OCc3ccccc3)c2)C[C@@H]2CC[C@H]1N2C(=O)NNCc1ccccc1` the value was -1.66%.
With `Cn1c(O)c(C=Nc2ccc3c(c2)CCC3)c(=O)n(C)c1=O`, the Potency was 3.38 µM (active).
Turning to `Cc1ccc(NC(=O)N(Cc2ccc3c(c2)OCO3)C2CCN(Cc3ccccc3)CC2)cc1F`, the “activity change, negative = inhibition” value is 1.32%.
Turning to `Fc1ccc(C2N3CCCN23)cc1` (stereo not given), the “activity change, negative = inhibition” value was -2.06%.
Same read-out and setting: for `CCCCCn1c(=O)c(C(=O)NCc2ccccc2)c(O)c2ccccc21` the value was -0.847%.
On the same count and under the same terms, for `O=C(Nc1cccc(OC(=O)N2CCCCC2)c1)N1CCOCC1` the value was -6.21%.
In the case of `Cc1ccc(-n2c(/C=C/c3cccc(C(F)(F)F)c3)nc3ccccc3c2=O)cc1`, the “activity change, negative = inhibition” value was 2.96%.
On to `O=C1NC(=O)C(C/C=C/c2ccccc2)C(=O)N1`, for which the “activity change, negative = inhibition” value was -2.71%.
The same measure, in the same setting: next, `Cc1cc(C(=O)OCC(=O)Nc2c(F)cccc2F)c(C)n1C1CC1`: 2.98%.
Take `O=C1NC(=O)N(c2ccccc2)C(=O)/C1=C/c1ccc([N+](=O)[O-])s1`: the Potency is 26.9 µM (active).
For the compound `CN1CCC(OC(=O)c2cccc(F)c2)CC1`, the “activity change, negative = inhibition” value was -2.03%.
Still for that read-out and setting: for `CCC12CCN(CCc3ccccc3)CC1Oc1c(O)cccc12` (stereo not given) the value was 6.79%.
For `COc1ccc(C(=O)C2CN(C)CC2C(=O)c2ccc(OC)cc2)cc1` (stereo not given), the “activity change, negative = inhibition” value is -0.072%.
